From PubChem BioAssay (NCI) come the findings set out here.

“And” between values parts separate entries of the source, which are not always exact repeats. Equal values may be shown once. The panel holds about 83,000 compounds, 20% with a hit somewhere; the sample as a whole holds those more often.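 Assay: single dose, 48 h. Readout: percent growth (0 = no net growth; negative = cell death). Active: <10.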 A number with no mark means an inactive call. The source made the active and inactive calls.

The test has as its system MDA-MB-468 breast. Description: NCI-60 one-dose screen, 48 h (100 = growth as untreated, 0 = no growth, -100 = all killed). To be noted: 10 µM unless noted.
In the case of `C=C[C@@H]1C[C@@H]2Cc3c(C)cc(C)cc3N1O2`, the growth was 97.9%. In the case of `CCN1CCN(CCNc2nccc(-c3c(-c4cccc(O)c4)nc4sccn34)n2)S1(=O)=O` it was 86.7% and 81.1%; in that of `O=C(COc1ccc(/C=C2\SC(=O)NC2=O)cc1)Nc1ccc(C(=O)/C=C/c2cc3ccccc3nc2Cl)cc1`, 20.6%; in that of `N#Cc1nc(-c2ccccc2)oc1S(=O)(=O)NCC(c1ccc(Cl)cc1)N1CCCCC1` (configuration not stated), 41.4%. Next, `COc1ccc(-c2nnc(N3CCN(C(=O)CN4CCN(c5ccc(Cl)cc5)CC4)CC3)nc2-c2ccc(OC)cc2)cc1`: 74%; `CCN1CCN(c2nc(NNC(=O)c3cccc(OC)c3)nc(N3CCN(C(c4ccccc4)c4ccccc4)CC3)n2)CC1`: 54.7%; `Cc1cc(NC(=O)c2cnc(N3CCN(CCOCCOCCOCCOCCC(=O)N[C@H](C(=O)N4C[C@H](O)C[C@H]4C(=O)N[C@@H](C)c4ccc(-c5scnc5C)cc4)C(C)(C)C)CC3)cn2)c2ncccc2c1`: -57.9% (active).

On to `O=C1/C(=C/c2ccc3c(c2)OCO3)SC(=S)N1C1c2ccccc2Oc2ccccc21`, for which the growth was 90.4%. In the case of `N/C(=N\c1nc2ccccc2s1)NC(=O)Nc1cccc2ccccc12` it was 3.96% (active); in that of `OC(c1ccccn1)C(O)c1ccccn1` (configuration not stated), 113%. Next, `COc1ccc(/C=C/C(=O)c2cc3c(N)c(C(=O)Nc4ccccc4Cl)sc3nc2C)cc1`: 5.35% (active). As for `Cc1c(O)c(O)cc2c3c(oc12)CC(c1ccc2c(c1)OCO2)CC3=O` (configuration not stated), the growth is 93.2%.
